Experimental data reported in PubChem BioAssay (NCATS).
Records with an inconclusive call do not appear. Calls of active or inactive are those of the source. Unless noted, calls follow the shape of the dose curve; as a rule, active = well fitted curve in the direction sought with a large enough effect; inconclusive = small, poorly fitted or top-dose-only effect, or another doubt; inactive = no such curve, though single readings can be large; an effect the other way counts as inactive or inconclusive.

Experiments:
[1] = S16 Schwann cell viability assay (CellTiter-Glo assay) (AID 624031); also: nearly all actives have a fitted effect of over 70% in size; also: potency is read from the fitted curve at half-maximal effect;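 as to activity change, negative = cytotoxicity: native untransfected S16 rat Schwann cells; plate controls were DMSO-treated cells for no effect and cell-free wells for full effect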
How it was run: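 Counter-screen for cytotoxicity: parental S16 rat Schwann cells lacking the PMP22 reporters, treated 24 h with compound, viability from cellular ATP by CellTiter-Glo luminescence, normalized to DMSO (0%) and no-cell wells.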

[2] = S16 Schwann cell PMP22 intronic element firefly luciferase assay (AID 624032); also: nearly all actives have a fitted effect of over 30% in size; also: potency is read from the fitted curve at half-maximal effect
How it was run: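 Rat S16 Schwann cells stably carrying firefly luciferase driven by a PMP22 intronic element, in 10% FBS, treated 24 h at 37 C. ONE-Glo luminescence normalized to PTC124 control and DMSO (0%); curves classed by r2, magnitude and activity.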

[3] = S16 Schwann cell PMP22 intronic element beta-lactamase assay (AID 624044; calls by dose curve; also: nearly all actives have a fitted effect of over 15% in size; also: potency is read from the fitted curve at half-maximal effect)
How it was run: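 Rat S16 Schwann cells with beta-Lac driven by a PMP22 intronic element, compound-treated 24 h at 37 °C. LiveBLAzer FRET B/G read: 460 nm normalized to potassium clavulanate vs DMSO; 535 nm FRET as viability; concentration-effect curves classified.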

[4] = test system: CP192; assay: qHTS profiling for inhibitors of Plasmodium falciparum proliferation (AID 504749); also: nearly all actives have a fitted effect of over 60% in size; also: potency is read from the fitted curve at half-maximal effect; settings: P. falciparum in erythrocytes, SYBR Green DNA, 72 h; series mostly up to 28.7 µM
How it was run: (§1)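 P. falciparum-infected erythrocytes (0.3% parasitemia, 2.5% hematocrit) incubated with compound 72 h at 37 C, 5% CO2. Parasite DNA detected by SYBR Green after lysis, overnight at room temperature; normalised to 0.29 uM artemisinin and DMSO.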

[5] = test system: CP215; assay: as above; settings: P. falciparum in erythrocytes, SYBR Green DNA, 72 h; series mostly up to 28.7 µM
How it was run: as §1

[6] = test system: CP260; assay: as above; settings: P. falciparum in erythrocytes, SYBR Green DNA, 72 h; series mostly up to 28.7 µM
How it was run: as §1

[7] = test system: CP268; assay: as above; settings: P. falciparum in erythrocytes, SYBR Green DNA, 72 h; series mostly up to 28.7 µM
How it was run: as §1

[8] = test system: CP291; assay: as above; settings: P. falciparum in erythrocytes, SYBR Green DNA, 72 h; series mostly up to 28.7 µM
How it was run: as §1

[9] = test system: CP305; assay: as above; settings: P. falciparum in erythrocytes, SYBR Green DNA, 72 h; series mostly up to 28.7 µM
How it was run: as §1

[10] = test system: CP325; assay: as above; settings: P. falciparum in erythrocytes, SYBR Green DNA, 72 h; series mostly up to 28.7 µM
How it was run: as §1

[11] = test system: CP329; assay: as above; settings: P. falciparum in erythrocytes, SYBR Green DNA, 72 h; series mostly up to 28.7 µM
How it was run: as §1

[12] = test system: CP335; assay: as above; settings: P. falciparum in erythrocytes, SYBR Green DNA, 72 h; series mostly up to 28.7 µM
How it was run: as §1

[13] = test system: DIV17; assay: as above; settings: P. falciparum in erythrocytes, SYBR Green DNA, 72 h; series mostly up to 28.7 µM
How it was run: as §1

[14] = test system: DIV30; assay: as above; settings: P. falciparum in erythrocytes, SYBR Green DNA, 72 h; series mostly up to 28.7 µM
How it was run: as §1

[15] = test system: ICS; assay: as above; settings: P. falciparum in erythrocytes, SYBR Green DNA, 72 h; series mostly up to 28.7 µM
How it was run: as §1

[16] = test system: PC26; assay: as above; settings: P. falciparum in erythrocytes, SYBR Green DNA, 72 h; series mostly up to 28.7 µM
How it was run: as §1

[17] = Cellular Toxicity (caspase-3) SK-N-SH (AID 661);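 also: 0% = DMSO basal and 100% = 10 µM staurosporine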
How it was run: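 Human SK-N-SH neuroblastoma cells, 1500/well, were exposed to compounds for 16 hours at 37 °C. Caspase-Glo 3/7 luminescence was normalized to DMSO (basal) and 10 uM staurosporine (100%), and AC50 came from a Hill fit.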

[18] = qHTS assay to identify small molecules that stimulate interleukin-8 (IL-8) secretion (AID 651758; active = well fitted activation curve with a large enough effect in the signal ratio; the % refers to the signal ratio; also: potency is read from the fitted curve at half-maximal effect; as to activation: 0% is about no effect)
How it was run: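 THP-1 cells (2000/well) exposed to compound 16 h at 37 C; secreted IL-8 then detected by HTRF with cryptate- and XL665-labelled anti-IL-8 antibody pair after 1-3 h at room temperature.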

[19] = biological target: Ubiquitin carboxyl-terminal hydrolase 1 (Homo sapiens) (UniProt O94782); assay: Inhibitors of USP1/UAF1: Pilot qHTS (AID 504865);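 also: rhodamine fluorescence freed from ubiquitin-rhodamine substrate followed over time; top concentration of the series differs between compounds; % is scaled to controls: 0 for no effect and ±100 for the full control effect; nearly all actives have a fitted effect of over 35% in size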
How it was run: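 Kinetic fluorescence assay: 1nM USP1/UAF1, 15 min compound preincubation, then 150nM Ub-Rho; 480/540 nm.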

[20] = Cell Viability - Mesenchymal (AID 546); settings: mesenchymal cells viability, qHTS; activity change, negative = cytotoxicity: at 91.7 µM (top of the series);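 also: cells exposed to compound for 40 hours before reading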; also: potency is read from the fitted curve at half-maximal effect;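 as to activity change, negative = cytotoxicity: 0% = DMSO only and -100% = 100 µM tamoxifen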
How it was run: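 Human kidney mesenchymal cells from normal renal glomeruli, 1000 cells/well, rested 5 hr at 37 °C, then treated 40 hr at 37 °C in complete medium. Cellular ATP read by CellTiter-Glo luminescence; AC50 from Hill-equation fits.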

Sequence of Ubiquitin carboxyl-terminal hydrolase 1 (Homo sapiens) (O94782 whole entry, looked up): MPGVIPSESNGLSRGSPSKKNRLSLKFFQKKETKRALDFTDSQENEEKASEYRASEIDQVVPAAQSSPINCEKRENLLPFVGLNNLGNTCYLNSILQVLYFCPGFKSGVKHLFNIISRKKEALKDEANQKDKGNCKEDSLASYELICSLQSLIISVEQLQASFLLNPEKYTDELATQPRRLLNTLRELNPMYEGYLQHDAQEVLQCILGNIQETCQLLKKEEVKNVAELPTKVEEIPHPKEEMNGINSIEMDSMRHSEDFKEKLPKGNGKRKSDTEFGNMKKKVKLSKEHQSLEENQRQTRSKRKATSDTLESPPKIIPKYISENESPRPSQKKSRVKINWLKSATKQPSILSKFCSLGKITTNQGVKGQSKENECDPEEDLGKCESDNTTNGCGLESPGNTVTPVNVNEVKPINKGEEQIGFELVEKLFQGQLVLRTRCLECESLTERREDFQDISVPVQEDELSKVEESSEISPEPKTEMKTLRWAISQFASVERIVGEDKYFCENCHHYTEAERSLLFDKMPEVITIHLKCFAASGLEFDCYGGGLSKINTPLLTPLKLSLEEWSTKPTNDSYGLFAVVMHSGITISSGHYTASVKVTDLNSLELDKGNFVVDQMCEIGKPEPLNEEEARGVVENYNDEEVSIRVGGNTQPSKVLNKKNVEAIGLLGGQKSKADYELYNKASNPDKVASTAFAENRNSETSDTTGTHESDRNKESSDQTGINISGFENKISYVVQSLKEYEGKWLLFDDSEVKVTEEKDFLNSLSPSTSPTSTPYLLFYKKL

CO/N=C(/C(=O)N[C@@H]1C(=O)N2C(C(=O)O)=CCS[C@H]12)c1csc(N)n1
inactive: Potency [1] | Potency [2] | Potency [3] | Potency [4] | Potency [5] | Potency [6] | Potency [7] | Potency [8] | Potency [9] | Potency [10] | Potency [11] | Potency [12] | Potency [13] | Potency [14] | Potency [15] | Potency [16]

c1ccccc1
inactive: outcome [17] | Potency [18]

C/C=C\c1ccc(OC)cc1
inactive: Potency [19] | Potency [1] | Potency [2] | Potency [18] | Potency [4] | Potency [5] | Potency [6] | Potency [7] | Potency [8] | Potency [9] | Potency [10] | Potency [11] | Potency [12] | Potency [13] | Potency [14] | Potency [15] | Potency [16]

Cc1ccc([N+](=O)[O-])cc1N
inactive: activity change, negative = cytotoxicity [20] -1.39%

COC(=O)c1ccc(C)cc1
inactive: activity change, negative = cytotoxicity [20] -2.78%

CC(C)(CO)C(O)C(=O)NCCCC(=O)O (centres undefined)
active: Potency [5] 12 µM
inactive: Potency [19] | Potency [1] | Potency [2] | Potency [3]

COc1c2ccoc2cc2oc(=O)ccc12
inactive: outcome [17]

CC1(C)CC(N=C=O)CC(C)(CN=C=O)C1 (centres undefined)
inactive: activity change, negative = cytotoxicity [20] 8.39%

CN1CC[C@H](CN2c3ccccc3Sc3ccccc32)C1
active: Potency [1] 36.1 µM | Potency [2] 32.2 µM | Potency [6] 11.2 µM | Potency [7] 15.1 µM | Potency [8] 15.1 µM | Potency [9] 15.1 µM | Potency [10] 15.1 µM | Potency [13] 5.36 µM | Potency [14] 13.5 µM | Potency [15] 2 µM | Potency [16] 13.5 µM
inactive: Potency [19] | Potency [3] | Potency [4] | Potency [11]

NC1=NC(S)C2N=CN=C2N1 (centres undefined)
inactive: Potency [19] | Potency [4] | Potency [5] | Potency [6] | Potency [7] | Potency [8] | Potency [9] | Potency [10] | Potency [11] | Potency [12] | Potency [13] | Potency [14] | Potency [15] | Potency [16]
active: Potency [20] 0.251 µM | Potency [2] 1.44 µM | Potency [3] 3.98 µM | Potency [18] 66.8 µM

C=CCOC(=O)c1ccccc1C(=O)OCC=C
inactive: activity change, negative = cytotoxicity [20] -9.3%

S=C1NC=NC2N=CNC12 (centres undefined)
inactive: outcome [17] | Potency [19] | Potency [1] | Potency [6] | Potency [12] | Potency [15]
active: Potency [2] 2.87 µM | Potency [3] 17.8 µM | Potency [18] 42.2 µM

O=C1c2ccccc2C(=O)C1c1ccc2ccccc2n1
inactive: activity change, negative = cytotoxicity [20] -33.6% | outcome [17]

Cc1ccc([N+](=O)[O-])c(C)c1
inactive: Potency [18]

CN(C)CCCCCCN(C)C
inactive: outcome [17] | Potency [19] | Potency [1] | Potency [3] | Potency [4] | Potency [5] | Potency [6] | Potency [7] | Potency [8] | Potency [9] | Potency [10] | Potency [11] | Potency [12] | Potency [13] | Potency [14] | Potency [15] | Potency [16]

O=C(O)CC(C(=O)O)C(CC(=O)O)C(=O)O (centres undefined)
inactive: outcome [17] | Potency [18]

C1OCOCO1
inactive: activity change, negative = cytotoxicity [20] -5.36% | outcome [17] | Potency [19] | Potency [1] | Potency [2] | Potency [3] | Potency [4] | Potency [5] | Potency [6] | Potency [7] | Potency [8] | Potency [9] | Potency [10] | Potency [11] | Potency [12] | Potency [13] | Potency [14] | Potency [15] | Potency [16]
active: Potency [18] 66.8 µM
